Laboratory results: the supplement of paper PMC6555819

Columns and labels:
Assay in all cases: PBM binding z-score (relative to random genomic background probes); higher = stronger binding; sequences stand for … in GC…GCGATTGACAGCGTAGAATGAAGG
[1] = system: FXR:RXRa (NR concentration 270 nM, RXRa partner concentration 90 nM)
Outline: (§1)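 Random background probes are the reference for binding z-scores. These scores derive from regression-normalized fluorescence on custom Agilent 4×180K protein-binding microarrays incubated 1 h with ligand-free nuclear receptor dimers. Binding was detected with antibodies against each partner (one per run).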

[2] = system: LXRa:RXRa (NR concentration 270 nM, RXRa partner concentration 90 nM)
Outline: as §1

[3] = system: LXRa homodimer (NR concentration 270 nM)
Outline: as §1

[4] = system: LXRb:RXRa (NR concentration 270 nM, RXRa partner concentration 90 nM)
Outline: as §1

[5] = system: LXRb homodimer (NR concentration 270 nM)
Outline: as §1

[6] = system: PPARa:RXRa (NR concentration 270 nM, RXRa partner concentration 90 nM)
Outline: as §1

[7] = system: PPARg:RXRa (NR concentration 180 nM, RXRa partner concentration 90 nM)
Outline: as §1

[8] = system: PPARg:RXRa 270nM:90nM, anti-RXR (NR concentration 270 nM, RXRa partner concentration 90 nM)
Outline: as §1

[9] = system: PPARg:RXRa 30nM:10nM, anti-RXR (NR concentration 30 nM, RXRa partner concentration 10 nM)
Outline: as §1

[10] = system: PPARg:RXRa 90nM:30nM, anti-RXR (NR concentration 90 nM, RXRa partner concentration 30 nM)
Outline: as §1

Row | Sequence | PBM binding z-score [1] | PBM binding z-score [2] | PBM binding z-score [3] | PBM binding z-score [4] | PBM binding z-score [5] | PBM binding z-score [6] | PBM binding z-score [7] | PBM binding z-score [8] | PBM binding z-score [9] | PBM binding z-score [10]
1 | ACTTACGGGTCAACGAGGTTATAGTACGCGTATA | 6.84 | 5.12 | 1.1 | 4.53 | 0.951 | 5.76 | 5.66 | 5.72 | 2.24 | 4.29
2 | CGAACGAGGGGATGAGTTGATAGCAAATGCCGAT | 0.0387 | -0.222 | -0.351 | -0.0303 | -0.345 | -0.335 | 0.733 | 0.0328 | -0.38 | -0.23
3 | TCTATTAGTTGATTATGGCAACCGAAACAGCGGA | 0.958 | 0.726 | 0.306 | 0.64 | 1.08 | 0.209 | 0.113 | 1.91 | 4.11 | 3.45
4 | CGCCAAAGTTCAAGGTAACGTAACAGAAAGCAGC | 6.49 | 5.62 | 3.2 | 3.55 | 0.961 | 5.17 | 4 | 4.83 | 1.8 | 3.27
5 | CCTGCTAGGTCATTGGTCAGCTAAAGCAGCTCGC | 4.06 | 3.07 | 0.559 | 2.13 | 0.108 | 3.56 | 3.71 | 4.63 | 1.79 | 4.05
6 | CCTGGGAGGACAGAAGGTCAGAGCTGTCCGCTTT | 1.53 | 1.86 | 0.303 | 1.01 | -0.655 | 2 | -0.0173 | 1.11 | -0.659 | 0.29
7 | CCTTGTTGGTCAAGGTCACACACGCTATAGGTAC | 4.42 | 3.87 | 2.19 | 3.91 | 0.763 | 4.27 | 3.05 | 3.47 | 1.21 | 2.69
8 | CCCACTGGGCCAAAAAGGTCATTGATGCCGATAA | 3.49 | 4.24 | 3.22 | 4.01 | 0.236 | 4.45 | 3.06 | 4.19 | 1.38 | 3.23
9 | ATCGAAAGGTCGTGAGGTGAGTCTACAGAAAGGC | 4.96 | 3.75 | 0.0112 | 3.17 | 0.35 | 4.99 | 3.79 | 4.19 | 1.17 | 2.92
10 | GCTTGTAGATAAAGGTTAAGAAAGACTAAGCTAA | 0.528 | 2.06 | 0.00551 | 1.54 | -0.409 | 2.29 | 1.41 | 2.24 | 0.494 | 1.88
11 | TCAAACAGGTGAAGGTAACTCAGGTACGCAGTCG | 1.02 | 1.85 | 0.0857 | 1.22 | -0.218 | 1.61 | 0.959 | 2.43 | 4.26 | 3.48
12 | TAGCCTAGGTCATTCAGGGGCCAATATAGAAAGC | 4.5 | 4.59 | 1.12 | 3.78 | 1.21 | 3.97 | 2.41 | 2.82 | 0.793 | 1.51
13 | ATCTGTAGGTTAAGGGTCATTCAGGTTGGTTCGC | 5.22 | 5.26 | 3.63 | 4.56 | 1.72 | 5.72 | 9.93 | 9.03 | 9.65 | 10.6
14 | CGTAGTTGGTCAAGGTCACACACGCTATAGGTAC | 4.12 | 3.72 | 1.39 | 3.6 | 0.592 | 4.13 | 3.4 | 3.54 | 1.47 | 2.64
15 | TCTTGTGGATCAATAGAGGTTAAGAAAGTGCGCT | 0.938 | 3.27 | 0.355 | 1.91 | 0.376 | 1.63 | -0.178 | 1.51 | 2.31 | 1.64
16 | GGAACGAGGCCATTCGAGTTGATAGCATGGCGAT | 0.572 | 0.106 | -0.48 | -0.483 | -0.846 | 0.013 | 0.591 | 0.257 | -0.557 | -0.163
17 | TCTTGTAGCTCAGCAGGTTAAGAAAGCTGGCCAA | -0.369 | -0.138 | -0.851 | -0.1 | -0.79 | 0.495 | -0.935 | 0.729 | 1.58 | 1.27
18 | GCTTACGCGTCAAAGGTTATAGCATGAATAGAAT | 1.21 | 1.97 | -0.0765 | 2.18 | -0.553 | 3.38 | 3.1 | 3.84 | 2.28 | 4.07
19 | CCTCGGAGGACAGAAGGTAAGAGCTGTCCGCTTT | -0.304 | -0.532 | -0.965 | -1.02 | -1.17 | -0.652 | -0.402 | -0.815 | -1.03 | -0.914
20 | TCTGCAAGGTCAACGATGGTCAGCTAATCTGCTA | 6.64 | 5.29 | 0.751 | 4.06 | 0.582 | 5.41 | 4.78 | 4.95 | 2.86 | 4.09
21 | ATCTCTAGGTAAGGATAGTTCAGTGAATGCAAAT | 0.343 | 0.874 | 0.613 | 0.271 | 0.693 | 0.427 | 0.279 | 0.182 | 0.215 | 0.134
22 | CCGAGTAGGTTATAGGGCATTCAGGCAACGGTGA | 0.59 | 0.988 | 0.388 | 0.765 | -0.185 | 3.47 | 6.04 | 6.43 | 4.96 | 6.5
23 | ACTAGCAGGCCAAGGGTCCCTCAAGATTAGTCCG | -0.253 | -0.502 | -0.631 | -0.64 | -1.13 | 1.09 | 2.3 | 4.09 | 1.73 | 3.84
24 | CCTGCTAGGTCATGGTCCGCTAATCTACAGTATG | 3.61 | 2.3 | 0.0178 | 1.67 | -0.223 | 3.46 | 2.34 | 2.78 | 0.499 | 1.74
